SMILES strings stand for the structures. Active and inactive are the calls of the source.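 The calls were made as follows: active = hit in primary screen, with calcium signal over 5 SD above buffer well mean in both duplicates; inactive = the rest.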

This test can be described thus: nonspecific calcium rise without TRPC4 – cell-based, HEK293 mu-opioid receptor line, counter-screen for TRPC4 activator project, confirmation (AID 449723).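 Also: counter screen cells carry the mu-opioid receptor alone and lack TRPC4.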 As to activation: reference of the scale not given here. The following applies: HEK293 mu-opioid cells, Fluo-4 calcium fluorescence, at 10 µM; stronger effect = higher value. On the technique in general: Counterscreens check selectivity or assay interference.
For `Fc1ccc(-c2nnc(CN3CCN(c4ncc(C(F)(F)F)cc4Cl)CC3)o2)cc1`, the result was inactive. Same read-out and setting: the entry for `CCN1CCN(c2ccc(S(=O)(=O)N3CCCCC3)cc2NC(=O)COc2ccccc2)CC1` is “inactive”; for `CC1CC(C)CN(CCCNC(=O)c2nn(C)c3c2CS(=O)(=O)c2ccccc2-3)C1` (centres undefined) it is “inactive”. For `Cc1ccc(/C=N\NC(=O)C2COc3cc4ccccc4cc3O2)o1` (centres undefined), the outcome was inactive. On to `Cc1cccc(C)c1OCC(O)CN` (centres undefined), for which the result was inactive. Same read-out and setting: the result for `CCn1cc(CN2CCCC(C(=O)Nc3ccc(-c4nc5ccccc5[nH]4)cc3)C2)c(C)n1` (centres undefined) reads “inactive”; that for `CC(C)(C)c1cc(Cl)ccc1OCCn1ccnc1`, “inactive”; that for `CC(C)c1ccc(NC(=S)N(C)CCc2ccccn2)cc1`, “inactive”. Still for that read-out and setting: the entry for `CCCC(=O)NC(C)C(c1cccs1)N1CCN(c2ccccc2)CC1` (centres undefined) is “inactive”; for `Cc1ccc2oc(=O)c3cnn(CC(=O)NC4CCN(Cc5ccccc5)CC4)c3c2c1` it is “inactive”.

For `O=C(CCc1ccccc1)NNC(=S)NC(=O)c1ccc(Cl)cc1`, the activation was 28.6% (active). On to `C=CCn1c(CCNC(=O)c2ccco2)nc2ccccc21`, for which the outcome was inactive.

With `Cc1sc2nc(CSc3ccccc3)nc(NCCN(C)C)c2c1C`, the result was inactive. The same measure, in the same setting: the entry for `O=C(CNS(=O)(=O)c1ccc2ccccc2c1)NCCc1ccccn1` is “inactive”; for `COc1ccc(-c2cc(C#N)nc(N3CCNCC3)n2)cc1` it is “inactive”. The same measure, in the same setting: the entry for `Cc1ccc(C)c(OCCCCn2ccnc2)c1` is “inactive”; for `CCCN(CCC)CCNC(=S)Nc1ccc2nc3n(c(=O)c2c1)CCCCC3` it is “inactive”; for `Cc1cccc(NC(=S)NCC(c2cccnc2)N(C)C)c1` (centres undefined) it is “inactive”.

Turning to `COc1ccc(/C=C/CN2CCCC(C(=O)c3ccc(OC)c(F)c3)C2)cc1` (centres undefined), the result was inactive.

In the case of `Cc1sc2ncnc(NC3CCN(Cc4ccccc4)CC3)c2c1C`, the outcome was inactive. On the same count and under the same terms, the entry for `CCCCN(CC)CCNC(=O)c1cc2c(C)nc3ccccc3c2o1` is “inactive”. On the same count and under the same terms, the result for `O=C(NCCc1ccccn1)c1ccc(OC2CCN(CCc3ccccc3)CC2)cc1` reads “inactive”.

`Cc1ccccc1NC(=S)NCCc1ccccn1`: the result was inactive.

For the compound `NCCCn1c(C(=O)c2cc(Cl)c(N)c(Cl)c2)c2ccccc2[n+]1[O-]`, the result was inactive. Still for that read-out and setting: the result for `COc1ccc(-c2nn(-c3ccccc3)cc2CNCc2cccnc2)c(F)c1` reads “inactive”.

As to `Cc1onc(-c2ccccc2)c1C(=O)NC(=S)NNC(=O)c1ccco1`, the outcome was inactive.

With `COc1ccc(C(CNC(=O)c2ccc(S(=O)(=O)N(C)C)cc2)N(C)C)cc1` (centres undefined), the outcome was inactive. Same read-out and setting: the result for `CCN1C(=O)c2cccc3c(S(=O)(=O)Nc4ccccc4OC)ccc1c23` reads “inactive”.

In the case of `CCOC(=O)C1CCCN(C(c2ccccn2)c2c(C)[nH]c3ccccc23)C1` (centres undefined), the result was inactive. `COC(=O)c1ccccc1N=Nc1c(N)[nH][nH]c1=O`: the result was inactive.

For the compound `COc1ccc(C(CNCC(=O)Nc2ccccc2F)N(C)C)cc1` (centres undefined), the outcome was inactive. Still for that read-out and setting: the result for `CCOC(=O)C1(CCOc2ccccc2)CCN(Cc2cnc(C)s2)CC1` reads “inactive”; that for `O=C(c1sc2ccccc2c1Cl)N(Cc1ccco1)C1CCS(=O)(=O)C1` (centres undefined), “inactive”. The same measure, in the same setting: the result for `CCCCN(C)CCCNC(=O)CN1N=C(c2ccc(Cl)cc2)CCC1=O` reads “inactive”; that for `CN(C)CCCN(C(=O)c1ccc(C(=O)c2ccccc2)cc1)c1nc2ccc(F)cc2s1`, “inactive”. As to `CN(CCc1nc2ccc(Cl)cc2[nH]1)Cc1nc(CC2CC2)no1`, the result was inactive. On the same count and under the same terms, the result for `Fc1ccc(C(c2nnnn2Cc2cccs2)N2CCN(C3CCCCC3)CC2)cc1` (centres undefined) reads “inactive”; that for `COc1ccc(C2Nc3ccccc3C(=O)N2Cc2ccco2)cc1COc1ccc(NC(C)=O)cc1` (centres undefined), “inactive”.

In the case of `O=C(NCCCN1CCN(CCCNC(=O)c2ccc3c(c2)OCO3)CC1)c1ccc2c(c1)OCO2`, the outcome was inactive.
